miR-21 reporter – qHTS Assay for Modulators of miRNAs and/orActivators of miR-21; HeLa miR-21 FLuc reporter, luciferase, 48 h; Potency, µM (doses to about 38.3 µM), for the others: top-dose activity change, positive = activation, actives largely listed as activators; 340,000 tested, under 10 active; AID 2288, 2010;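 also: % of control where 0% means no effect; miR-21 action dims this reporter so a rising signal means less miR-21 action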
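HeLa cells stably expressing CMV-driven firefly luciferase with a downstream miR-21 binding sequence, endogenously expressing miR-21, were treated with titrations (up to about 40uM final) for 48 hours at 37 degree Celsius. Luciferase luminescence was read after lysis.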
A549 tox – Nrf2 qHTS screen for inhibitors: counterscreen for cytotoxicity. AID 504648, 2011. 390,000 compounds, 0.16% hits. Potency, µM (series often up to 46 µM), for inactives: at the highest dose activity change, negative = cytotoxicity, hits mostly inhibitors. A549 ARE-Fluc cells, CellTiter-Fluor viability, 18-24 h; also: potency is read from the fitted curve at half-maximal effect; % is scaled to controls: 0 for no effect and ±100 for the full control effect
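Cytotoxicity counterscreen: CellTiter-Fluor fluorescence was measured in A549 ARE_Fluc cells after 18-24 h of compound exposure in a concentration series. The subsequent BugLite luminescent read reports ARE-luciferase activity.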
Nrf2 inh – Nrf2 qHTS screen for inhibitors | AID 504444, 2011 | Potency, µM (top dose mostly 46 µM), for the others: at the top dose activity change, negative = inhibition, hits mostly inhibitors | A549 ARE-Fluc reporter, luciferase luminescence, 18-24 h | 360,000 compounds, 2.1% hits; also: potency is read from the fitted curve at half-maximal effect; % is scaled to controls: 0 for no effect and ±100 for the full control effect; nearly all actives have a fitted effect of over 60% in size
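Concentration-response testing used A549 ARE_Fluc cells at 5000 cells/well. Following an 18-24 h compound incubation, viability was read by fluorescence (Ex 405/Em 525) and luciferase output by luminescence.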
Nrf2 activator – qHTS of Nrf2 Activators | AID 624171, 2012 | 410,000 compounds, 0.31% hits | AREc32 ARE-luciferase reporter (MCF7-derived line), luminescence, 24 h | Potency, µM (titrated, usually from 46.1 µM), inactives show top-dose activation, usual class: activators; also: potency is read from the fitted curve at half-maximal effect; % of control where 0% means no effect; nearly all actives have a fitted effect of over 65% in size
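Reporter line AREc32 (ARE-Fluc), seeded overnight in OPTI-MEM with 5% FBS; compound pin-transferred, 24 hr at 37 deg C, 5% CO2; luminescent read-out.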
p53 reactivation – qHTS assay for re-activators of p53 using a Luc reporter. Potency, µM (series often up to 92.2 µM), for inactives: at the top dose activity change, positive = activation, actives largely listed as activators. 320,000 compounds, 0.063% hits. H1299 p53-A138V BP100-luciferase reporter, luminescence, 24 h; also: potency is read from the fitted curve at half-maximal effect; % of control where 0% means no effect; nearly all actives have a fitted effect of over 45% in size
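p53-null H1299 cells stably carrying temperature-sensitive p53-A138V and a BP100-luciferase reporter were pinned with compounds (4-point, 1:5 series) and held 24 hrs at 37 deg C. Luminescence was read 10 min after detection reagent.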
ClpP mod – qHTS Assay for Activators of ClpP; AID 651965, 2013; Potency, µM (series often up to 57.5 µM), inactives show at the highest dose activity change, negative = active; 340,000 compounds, 1.9% hits; purified B. subtilis ClpP, FRET peptide cleavage, 20 min; ATP-dependent Clp protease proteolytic subunit (Bacillus subtilis (strain 168)), P80244; active = well fitted falling curve with a large enough effect; inconclusive = small, poorly fitted or top-dose-only effect; inactive = no such curve, though single readings can be large or run the other way; also: potency is read from the fitted curve at half-maximal effect; the source files actives as falling curves though it sought activators and does not explain the sign; nearly all actives have a fitted effect of over 65% in size
Target sequence (P80244 whole entry, looked up): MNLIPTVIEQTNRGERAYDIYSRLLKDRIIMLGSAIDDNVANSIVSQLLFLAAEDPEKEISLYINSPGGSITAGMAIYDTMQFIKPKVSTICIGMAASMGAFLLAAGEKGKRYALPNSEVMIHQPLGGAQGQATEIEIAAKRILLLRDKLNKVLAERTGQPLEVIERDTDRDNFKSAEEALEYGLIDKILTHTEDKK
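Buffer: 100 mM Tris/HCl pH8, 100 mM KCl, 0.05% low protease BSA, 2.5% glycerol, 0.01% Tween-20. ClpP 10 microg/mL final; 20 min RT; delta FRET normalized to ADEP and DMSO controls.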
An asterisk follows results filed as active; [ ] = dose if it differs, or a comment. An excerpt weighted towards active compounds, which were near 3.7% of everything screened. Unless noted, calls follow the shape of the dose curve; as a rule, active = well fitted curve in the direction sought with a large enough effect; inconclusive = small, poorly fitted or top-dose-only effect, or another doubt; inactive = no such curve, though single readings can be large; an effect the other way counts as inactive or inconclusive.

What do the screens show for `COc1ccc(OC)c(S(=O)(=O)N2CCN(C(=O)c3cc(C4CC4)nn3-c3ccccc3)CC2)c1`?
A549 tox: -9%; Nrf2 inh: 26µM*; Nrf2 activator: 0%; p53 reactivation: 4%; ClpP mod: -1%

Results for O=C(CN1CCC(c2nc3ccccc3s2)CC1)NCc1cccs1 ?
miR-21 reporter: 18%; A549 tox: -2%[1.84 µM]; Nrf2 inh: 7.3µM*; Nrf2 activator: 4%; p53 reactivation: 8%; ClpP mod: -4%

What do the screens show for `Oc1ccc2ccccc2c1/C=N/Nc1nnc(-c2ncc[nH]2)c2ccccc12`?
miR-21 reporter: -3%; Nrf2 inh: 5.2µM*; Nrf2 activator: -1%; p53 reactivation: inconclusive; ClpP mod: 3%

What do the screens show for `Cc1cccc(C)c1NC(=O)C(c1ccccc1)n1c(=O)c(-c2cc3ccccc3[nH]2)nc2ccccc21` (stereo not given)?
ClpP mod: 12%

How did CCC(C)Nc1c2c(nc3c(-c4ccccc4)c(C)nn13)CCC2 (stereo not given) do in these assays?
miR-21 reporter: 1%; A549 tox: -7%; Nrf2 inh: inconclusive; Nrf2 activator: 4%; p53 reactivation: -4%; ClpP mod: 28µM*

How did COc1ccc(CCn2c(=O)c3cccnc3n(CC(=O)Nc3ccc(C)c(F)c3)c2=O)cc1OC do in these assays?
miR-21 reporter: -4%; A549 tox: -4%; Nrf2 inh: 13%; Nrf2 activator: 0%; ClpP mod: -2%

What do the screens show for `COc1ccc(-n2ncc(C(=O)N3CCN(c4ncccn4)CC3)c2C2CCN(C(=O)OC(C)(C)C)CC2)cc1`?
miR-21 reporter: -3%; A549 tox: 10%; Nrf2 inh: 21%; Nrf2 activator: -1%; ClpP mod: inconclusive

How did CCCCc1ccc(C2C3=C(CC(C)(C)CC3=O)NC3=C2C(=O)c2ccccc23)cc1 (stereo not given) do in these assays?
miR-21 reporter: -5%; A549 tox: inconclusive; Nrf2 inh: inconclusive; Nrf2 activator: 0%; p53 reactivation: -4%; ClpP mod: -1%

How did COc1ccccc1-c1cc2nc(C)c(CCC(=O)NCCc3cccc(C)c3)c(C)n2n1 do in these assays?
miR-21 reporter: 21%; A549 tox: 1%; Nrf2 inh: inconclusive; Nrf2 activator: -1%; ClpP mod: 4%

Results for COCCCNC(=O)c1ccc(Cn2c(=O)c3ccccc3n(Cc3c(C)cc(C)cc3C)c2=O)cc1 ?
miR-21 reporter: -4%; A549 tox: -3%; Nrf2 inh: 7%; Nrf2 activator: 1%; ClpP mod: -3%

What do the screens show for `COc1ccc2nc3c(cc2c1)c(NC(=O)CC(C)C)nn3CC(C)C`?
miR-21 reporter: 10%; A549 tox: 18%; Nrf2 inh: inconclusive; Nrf2 activator: -1%; p53 reactivation: 2%; ClpP mod: -7%

What do the screens show for `CCOC(=O)N1CCN(C(=S)Nc2ccc3nc(N4CCN(CC)CC4)cc(C)c3c2)CC1`?
miR-21 reporter: -8%; A549 tox: -8%; Nrf2 inh: -2%; Nrf2 activator: 10%; p53 reactivation: -7%; ClpP mod: 16µM*

How did Cc1ccc(SCC(=O)Nc2ccc(-c3nc4ccccc4[nH]3)cc2)cc1 do in these assays?
miR-21 reporter: -15%; A549 tox: inconclusive; Nrf2 inh: inconclusive; Nrf2 activator: 7%; p53 reactivation: 6%; ClpP mod: 25µM*

Results for COc1ccccc1N1CCN(C(=O)CSc2ncnc3scc(-c4ccccc4)c23)CC1 ?
miR-21 reporter: -2%; A549 tox: -3%; Nrf2 inh: 18µM*; Nrf2 activator: 2%; p53 reactivation: -16%; ClpP mod: -5%

Results for CC(=O)N/N=C/c1c(C)[nH]n(-c2ccccc2)c1=O ?
miR-21 reporter: 2%; A549 tox: inconclusive; Nrf2 inh: 15µM*; Nrf2 activator: 1%; p53 reactivation: 0%
